Screens (PubChem)
Glioma ERSR ind – induces the endoplasmic reticulum stress response in human glioma cells; U87-MG GRP78 promoter luciferase reporter, 16 h; Potency, µM, inactives show at the highest dose activation, actives largely listed as activators; 420,000 compounds, 0.02% hits; AID 602332; also: series mostly up to about 76 µM; % of control where 0% means no effect; nearly all actives have a fitted effect of over 35% in size
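ERSR induction read as luciferase luminescence (Bright-Glo, 10 min at room temperature) in stably transfected human U87-MG glioma cells exposed to compounds for 16 h, using GRP78 as sensor.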
12-LOX inh – blocks human arachidonate 12S-lipoxygenase; P18054; purified 12hLO, xylenol orange hydroperoxide absorbance; Potency, µM (titrated, usually from 108 µM), for the others: at the top dose activity change, negative = inhibition, actives largely listed as inhibitors; 580,000 compounds, 1.1% hits; AID 1671190; also: % is scaled to controls: 0 for no effect and ±100 for the full control effect
Target sequence (P18054 whole entry, looked up): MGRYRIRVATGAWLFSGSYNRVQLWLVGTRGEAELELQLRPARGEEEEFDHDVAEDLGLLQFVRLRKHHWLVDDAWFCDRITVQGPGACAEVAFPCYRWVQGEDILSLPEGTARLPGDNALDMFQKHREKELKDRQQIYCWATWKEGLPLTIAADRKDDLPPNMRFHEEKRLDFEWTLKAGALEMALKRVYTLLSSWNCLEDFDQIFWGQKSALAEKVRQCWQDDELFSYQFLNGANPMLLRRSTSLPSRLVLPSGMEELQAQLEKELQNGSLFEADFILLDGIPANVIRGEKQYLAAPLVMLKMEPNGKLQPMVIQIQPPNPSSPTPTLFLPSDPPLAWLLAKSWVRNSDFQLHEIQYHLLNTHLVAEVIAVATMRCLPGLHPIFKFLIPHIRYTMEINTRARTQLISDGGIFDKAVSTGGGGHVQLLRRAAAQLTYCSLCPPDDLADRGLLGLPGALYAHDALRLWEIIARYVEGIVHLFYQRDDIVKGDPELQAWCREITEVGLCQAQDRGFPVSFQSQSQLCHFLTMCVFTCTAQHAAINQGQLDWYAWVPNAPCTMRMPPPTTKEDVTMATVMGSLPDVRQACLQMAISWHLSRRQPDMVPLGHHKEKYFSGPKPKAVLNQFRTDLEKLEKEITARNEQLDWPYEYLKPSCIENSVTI
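Purified human 12hLO (150 nM final) in 25 mM Hepes, 0.01% Triton X-100, pH 7.0 was preincubated 15 min at room temperature with compound. Then 40 uM arachidonic acid was added, 30 min. Hydroperoxide was read by Fe-XO absorbance ratio 573/405 nm.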
GLP1R inv ag – GLP-1 receptor (human) inverse agonism | HEK293 GLP-1R CRE-luciferase, luminescence, 24 h; GLP-1R form is constitutively active | Potency, µM (doses to about 38.3 µM), for inactives: at the top dose activity change, negative = inhibition, most hits filed as inhibitors | 410,000 compounds, 1.6% hits; also: % is scaled to controls: 0 for no effect and ±100 for the full control effect; nearly all actives have a fitted effect of over 55% in size
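Cells are plated, allowed 12 hours at 37 deg C, then treated with compounds for 24 hr before luciferase detection reagent is added and luminescence is read after 12 min at room temperature. The HEK293 line carries constitutively active GLP-1R with a cAMP-responsive reporter.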
PTHR1 agonist – agonists of human PTHR1 parathyroid hormone receptor; AID 743266; 410,000 compounds, 0.075% hits; Q03431; HEK293 GP2 PTHR1 cells, GloSensor cAMP luminescence, 1 h; Potency, µM (titrated, usually from 115 µM), without a hit: top-dose activation, usual class: activators; also: nearly all actives have a fitted effect of over 55% in size
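HEK-293-derived GP2 cells expressing PTHR1 and a GloSensor cAMP reporter, 3,000/well, plated overnight, given luciferin plus IBMX (each 0.5 mM as added) for 1 h at 37 °C, then compound for 1 h at 37 °C. Luminescence was read after 15 min at room temperature.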
GLP-1R agonist – GLP-1 receptor (human) agonism; P43220; HEK293 GLP-1R CRE-luciferase, luminescence, 4-6 h; cells express a hypersensitive GLP-1R form; Potency, µM (highest dose often 45.6 µM), inactives show at the top dose activation, hits mostly activators; 380,000 compounds, 0.007% hits; also: % of control where 0% means no effect
GLS inh – inhibitors of human glutaminase (GLS); Potency, µM (series often up to 45.5 µM), without a hit: at the highest dose activity change, negative = inhibition, hits mostly inhibitors; GLS enzymatic activity, qHTS titration; O94925; AID 624170; 410,000 compounds, 0.21% hits; also: % is scaled to controls: 0 for no effect and ±100 for the full control effect
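Two-point fluorescence kinetic (t0, 30 min RT) for hKGA; glutamate detected via glutamate oxidase–HRP–Amplex Red. Substrate: 1 mM L-glutamine solution; buffer 45 mM KH2PO4, pH 8.2.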
* marks the source's active call; other numbers are inactive results; i = inactive; ? = inconclusive; / = no result given; [ ] = dose if it differs, or a comment. Most compounds without a hit are left out; they make up all but 2.3% or so of the library. Calls follow the shape of the dose curve; as a rule, active = well fitted curve in the direction sought with a large enough effect; inconclusive = small, poorly fitted or top-dose-only effect, or another doubt; inactive = no such curve, though single readings can be large; an effect the other way counts as inactive or inconclusive. Potency is read from the fitted curve at half-maximal effect.

SMILES	Glioma ERSR ind	12-LOX inh	GLP1R inv ag	PTHR1 agonist	GLP-1R agonist	GLS inh
COC(=O)CC1(C(=O)OC)Oc2ccc(Br)cc2C(=O)N1c1cc(Cl)c(Cl)cc1Cl (stereo unspecified)	-0.4%	9.6%	7.08µM*	-40.6%	-5.2%	-0.9%
CCOC(=O)N1CCC(N(CCN(C)C)C(=S)Nc2cccc(Cl)c2)CC1	-6.8%	0.0%	11.2µM*	-28.4%	-1.3%	20.3%
Cc1ccc(F)cc1NC(=O)c1nn(-c2ccccc2)c(=O)c2ccccc12	/	-13.3%	/	/	/	/
Cc1cccc(N(C)C(CNS(=O)(=O)c2ccccc2)c2ccccc2)c1 (stereo unspecified)	/	-16.1%	10µM*	-30.2%	/	24.0%
CC1(C)CC(=O)C2=C(C1)Nc1ccccc1NC2	-2.5%	12.5%	-24.0%	15.3%	6.1%	13.8%
CCN1/C(=C\c2ccc3cc(C)ccc3[n+]2CC)Sc2cc(C)c(C)cc21	-7.8%	25.1µM*	-20.8%	-50.6%	-4.0%	-0.8%
Oc1ccccc1Oc1ncc(Br)c(Cl)n1	5.8%	31.6µM*	45.0%	-33.5%	20.2%	17.6%
S=C1NC(c2ccccc2)N2C(=S)NC(c3ccccc3)N12 (stereo unspecified)	4.5%	15.8µM*	0.0%	-14.3%[57.5 µM]	1.8%	29.6%
O=C(CCCSc1nc2ccccc2[nH]1)NC(c1ccccc1)c1ccccc1	-4.5%	-10.6%	8.91µM*	-19.7%	-0.2%	-0.5%
O=C(N/N=C/c1cccs1)c1n[nH]c2c1CCCC2	-12.9%	i	3.16µM*	-35.1%	-1.7%	-5.3%
CCN1CCN(Cc2c(OC)ccc3ccccc23)CC1	-0.6%	-26.9%	6.3%	i	-8.6%	6.5%
CC(C)n1c(=S)[nH]c2c1c(=O)[nH]c(=O)n2C	-3.8%	5.01µM*	-17.8%	i	-2.5%	?
CCCCC1=CC2=CC(=O)C(C)(OC(=O)CCc3ccccc3)C(=O)C2=CO1 (stereo unspecified)	-3.1%	12.6µM*	17.1%	i	-2.4%	-16.8%
CCN1C(=O)/C(=C\c2ccc(-c3cccc(C(=O)OC)c3)o2)SC1=Nc1ccc(C(=O)O)cc1	/	50.1µM*	/	/	/	/
O=C(Cc1ccc(F)cc1)Nc1ccccc1Sc1ccccc1	-1.9%	-13.4%	?	-17.3%	16.6%	1.5%
Cn1cnnc1CC1CCN(C(=O)CCc2nc3ccccc3[nH]c2=O)CC1	/	47.8%	/	/	/	/
CC/C=C/C(=O)OCc1ccc(C(N)=O)cc1	/	7.0%	/	/	/	/
O=C(c1ccc(CS(=O)Cc2ccc(Cl)cc2)o1)N1CCN(c2cccc(Cl)c2)CC1 (stereo unspecified)	-5.2%	-13.3%	?	-30.8%	3.7%	-3.5%
CCCc1cc(=O)n2[nH]c(-c3ccc(C)cc3)nc2n1	-2.5%	-15.4%	4.6%	-2.6%	/	-5.0%
CC(Nc1ccc(Cl)cc1)C(=O)NC(N)=O (stereo unspecified)	/	36.6%	/	/	/	/
Cc1ccc(NC(=O)CN2C(=O)N/C(=C/c3cc(C)n(-c4cccc(C(=O)O)c4)c3C)C2=O)cc1	1.2%	17.8µM*	0.4%	-15.2%	-11.7%	?
COc1ccc([C@H]2C[C@@H](O)[C@H](n3cc(C4CC4)nn3)CN2CC2CCCCC2)cc1	-0.9%	?	7.94µM*	-28.9%	6.0%	0.2%
COc1cc(C2CC(=O)Nc3c2cnn3-c2nc3ccccc3s2)cc(OC)c1O (stereo unspecified)	/	-12.8%	/	/	/	/
CC(C)CCNC(=O)c1onc(CSc2ccccc2)c1C(=O)NCCC(C)C	-4.7%	4.4%	3.98µM*	-3.8%	7.0%	1.9%
Cc1ccc(S(=O)(=O)N2[C@@H](c3ccc(Cl)cc3)C(C(=O)O)=CC[C@H]2c2ccc(Cl)c(Cl)c2)cc1	-3.1%	?	3.55µM*	-70.1%	-3.5%	20.7%
SMILES	Glioma ERSR ind	12-LOX inh	GLP1R inv ag	PTHR1 agonist	GLP-1R agonist	GLS inh
CC(O)c1cc2n(n1)CCCN(C(=O)CCc1cn3ccccc3n1)C2 (stereo unspecified)	/	33.5%	/	/	/	/
COc1cccc(C(c2ccccc2)N2C3CCC2CN(S(=O)(=O)c2ccc(F)cc2)CC3)c1 (stereo unspecified)	-4.5%	2.8%	3.55µM*	i	-20.4%	-11.0%
C[C@@H]1CCCCO[C@H](CN(C)Cc2ccc(C(F)(F)F)cc2)[C@H](C)CN([C@@H](C)CO)C(=O)c2cc(NC(=O)Cc3ccccc3)ccc2O1	-2.5%	-14.1%	2.82µM*	-34.2%	6.4%	-5.5%
Cc1nc2ccccc2c(=O)n1-c1cccc(NC(=O)c2cccs2)c1	0.1%	5.0%	44.1%	-24.8%	7.3%	-0.6%
Cc1cn2c(-c3ccccc3F)nc(=S)nc2s1	/	-25.8%	/	/	/	/
C=CCn1c(-c2cccn(Cc3ccc(Cl)cc3Cl)c2=O)n[nH]c1=S	-1.7%	44.7µM*	0.0%	-1.5%[57.5 µM]	-5.1%	?
O=C(/C=C/c1ccc(-c2ccccc2Cl)o1)c1ccc2ccccc2c1	/	1µM*	/	/	/	/
Cc1cc(C)nc(N/N=C/c2ccccc2OCc2cccc(Br)c2)n1	4.0%	12.5%	3.55µM*	-93.7%	6.6%	0.1%
CC(C)(C)n1ncc2c(=O)n(CC(=O)NCc3ccccc3)cnc21	-12.5%	5.8%	4.47µM*	-14.8%[57.5 µM]	-14.2%	-13.3%
Cc1ccc(C)c(N(C)C(=O)c2cn(C)c(=O)c3ccccc23)c1	6.8%	-5.7%	6.31µM*	-25.3%	/	8.8%
Cc1ccc2nc(-c3ccco3)c(CC3CCCCC3)n2c1	-0.8%	/	-5.9%	-19.6%	7.2%	-13.6%
COC(=O)Cc1ccc(NC(=O)c2ccc(C(C)(C)C)cc2)cc1	-17.2%	-6.0%	4.47µM*	-14.7%[57.5 µM]	-1.2%	-4.0%
Cc1ccc(CNc2oc(-c3cccc4ccccc34)nc2C#N)cc1	/	-5.0%	/	/	/	/
C/C(=N\OC(=O)c1ccc(F)cc1F)c1ccc(F)cc1F	/	-3.0%	/	/	/	/
CCOC(=O)COC(=O)CNC(=O)c1ccc(C)c(C)c1	/	1.5%	/	/	/	/
Cc1nc(-c2ccccc2)sc1C(=O)NS(=O)(=O)c1ccc(CN2CCN(c3ccccc3)CC2)cc1	/	31.6µM*	2.3%	-22.8%	20.4%	0.8%
O=C(NCc1ccncc1)c1cc(S(=O)(=O)C2CCS(=O)(=O)C2)ccc1F (stereo unspecified)	/	-1.3%	/	/	/	/
CCc1ccc(/C=C(/C#N)C(=O)c2c(C)[nH]c3ccccc23)cc1	/	14.1µM*	/	/	/	/
NC(=S)NNc1cccc(Cl)c1	-1.8%	?	0.7%	i	1.0%	71.4%
O=[N+]([O-])c1ccc(/C=N/Nc2ccc(S(=O)(=O)Nc3cccc(Cl)c3)cc2[N+](=O)[O-])cc1	/	14.2%	/	/	/	/
Cc1cc(C(=O)OCC(=O)NCC(F)(F)F)c2ccccc2n1	/	-1.1%	/	/	/	/
O=C(OCc1ccccc1)N1CCOCC12CCN(Cc1cccs1)CC2	/	46.9%[176 µM]	/	/	/	/
CN(C)S(=O)(=O)N(CC(=O)NCCSCc1ccc(Cl)cc1)c1ccccc1	-6.2%	?	8.91µM*	-20.7%	15.2%	-3.1%
CCCCNC(=O)COC(=O)c1c2c(nc3ccccc13)/C(=C/c1cccs1)CC2	4.9%	-17.2%	?	i	0.9%	9.5%
